Reference: PubChem BioAssay (EPA / NIEHS)
“And” between values parts separate entries of the source, which are not always exact repeats. Equal values may be shown once. The source made the active and inactive calls. The calls were made as follows: active = hit-call score of the fitted dose curve at least 0.9, where 1 is the maximum; inactive = score below 0.9.

Read-out: Interferon-gamma inducible Protein 10 (IP10), CXCL10 (gene 3627)
Assay: BSK_KF3CT_IP10: BioMAP Diversity Plus: KF3CT Assay for Interferon-gamma inducible Protein 10 (IP10) Biomarker Activity (AID 2283068)
Details: primary human keratinocytes with fibroblasts; actives raise or lower the signal
In short: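 Signal is secreted/surface IP-10 by ELISA in a human primary skin co-culture of keratinocytes and foreskin fibroblasts, taken 24 h post-dosing; DMSO served as negative control.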

Structure (SMILES)	outcome	AC50
O=C(Nc1ccccc1)Nc1ccnc(Cl)c1	inactive	–
CCCCC(CC)COC(=O)c1ccccc1C(=O)OCC(CC)CCCC (stereo unspecified)	–	15.1 µM (active)
O=C(O)COc1nc(Cl)c(Cl)cc1Cl	inactive	–
Cc1ccc(-c2c(Cl)nc(C#N)n2S(=O)(=O)N(C)C)cc1	inactive	–
Fc1ccc(Oc2ccnc3cc(Cl)cc(Cl)c23)cc1	–	17.9 µM (active)
CN(C)C(=S)SSC(=S)N(C)C	–	6.1 µM (active)
C=CC1(C)OC(=O)N(c2cc(Cl)cc(Cl)c2)C1=O (stereo unspecified)	inactive	–
COc1nc(NC(C)C)nc(NC(C)C)n1	inactive	–
OC(c1ccc(Cl)cc1)(c1cncnc1)c1ccccc1Cl (stereo unspecified)	inactive	–
CC(C)Oc1cc(-n2nc(C(C)(C)C)oc2=O)c(Cl)cc1Cl	–	14.9 µM (active)
CC1COC(Cn2cncn2)(c2ccc(Oc3ccc(Cl)cc3)cc2Cl)O1 (stereo unspecified)	–	34.7 µM (active)
CCCC1COC(Cn2cncn2)(c2ccc(Cl)cc2Cl)O1 (stereo unspecified)	inactive	–
Oc1ccccc1-c1ccccc1	inactive	–
COC(=O)c1ccccc1C(=O)OC	inactive	–
N#Cc1cc(Br)c(O)c(Br)c1	inactive	–
CCNc1nc(Cl)nc(NC(C)C)n1	–	0.148 µM (active)
N#CC(CCc1ccc(Cl)cc1)(Cn1cncn1)c1ccccc1 (stereo unspecified)	inactive	–
COP(=S)(OC)Oc1nc(Cl)c(Cl)cc1Cl	inactive	–
CNC(=S)S	–	20.7 µM (active)
CCCCNC(=O)OCC#CI	–	33.2 µM (active) and 11.9 µM (active)
CS/C(C)=N/OC(=O)N(C)SN(C)C(=O)O/N=C(\C)SC	–	12.4 µM (active)
CCCCNC(=O)n1c(NC(=O)OC)nc2ccccc21	inactive	–
COc1ccc(C(c2ccc(OC)cc2)C(Cl)(Cl)Cl)cc1	inactive	–
CCNc1nc(Cl)nc(NCC)n1	inactive	–
CCOc1cc(Oc2ccc(C(F)(F)F)cc2Cl)ccc1[N+](=O)[O-]	inactive	–
CO/C=C(/C(=O)OC)c1ccccc1Oc1cc(Oc2ccccc2C#N)ncn1	inactive	–
C=CCC1=C(C)[C@@H](OC(=O)[C@@H]2[C@@H](C=C(C)C)C2(C)C)CC1=O	inactive	–

Read-out: not listed separately
Assay: BSK_KF3CT_SRB: Viability Assessment in the BioMAP Diversity Plus: KF3CT Assay (AID 2283069);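 also: total protein by sulforhodamine B staining as a cytotoxicity measure; read 24 h after compound addition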
Details: primary human keratinocytes with fibroblasts
In short: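 Human primary keratinocyte plus foreskin fibroblast co-culture exposed to chemicals for 24 h. Total protein measured by 0.1% sulforhodamine B staining after 10% TCA fixation, read at 560 nm; bidirectional fitting versus DMSO baseline.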

Structure (SMILES)	outcome	AC50
O=C(Nc1ccccc1)Nc1ccnc(Cl)c1	inactive	–
CCCCC(CC)COC(=O)c1ccccc1C(=O)OCC(CC)CCCC (stereo unspecified)	inactive	–
O=C(O)COc1nc(Cl)c(Cl)cc1Cl	inactive	–
Cc1ccc(-c2c(Cl)nc(C#N)n2S(=O)(=O)N(C)C)cc1	–	11.3 µM (active)
Fc1ccc(Oc2ccnc3cc(Cl)cc(Cl)c23)cc1	inactive	–
CN(C)C(=S)SSC(=S)N(C)C	–	7.21 µM (active)
C=CC1(C)OC(=O)N(c2cc(Cl)cc(Cl)c2)C1=O (stereo unspecified)	inactive	–
COc1nc(NC(C)C)nc(NC(C)C)n1	inactive	–
OC(c1ccc(Cl)cc1)(c1cncnc1)c1ccccc1Cl (stereo unspecified)	inactive	–
CC(C)Oc1cc(-n2nc(C(C)(C)C)oc2=O)c(Cl)cc1Cl	inactive	–
CC1COC(Cn2cncn2)(c2ccc(Oc3ccc(Cl)cc3)cc2Cl)O1 (stereo unspecified)	–	33.7 µM (active)
CCCC1COC(Cn2cncn2)(c2ccc(Cl)cc2Cl)O1 (stereo unspecified)	inactive	–
Oc1ccccc1-c1ccccc1	inactive	–
COC(=O)c1ccccc1C(=O)OC	inactive	–
N#Cc1cc(Br)c(O)c(Br)c1	inactive	–
CCNc1nc(Cl)nc(NC(C)C)n1	inactive	–
N#CC(CCc1ccc(Cl)cc1)(Cn1cncn1)c1ccccc1 (stereo unspecified)	inactive	–
COP(=S)(OC)Oc1nc(Cl)c(Cl)cc1Cl	inactive	–
CNC(=S)S	inactive	–
CCCCNC(=O)OCC#CI	–	29.3 µM (active) and 18 µM (active)
CS/C(C)=N/OC(=O)N(C)SN(C)C(=O)O/N=C(\C)SC	–	12.5 µM (active)
CCCCNC(=O)n1c(NC(=O)OC)nc2ccccc21	inactive	–
COc1ccc(C(c2ccc(OC)cc2)C(Cl)(Cl)Cl)cc1	–	8.76 µM (active)
CCNc1nc(Cl)nc(NCC)n1	inactive	–
CCOc1cc(Oc2ccc(C(F)(F)F)cc2Cl)ccc1[N+](=O)[O-]	inactive	–
CO/C=C(/C(=O)OC)c1ccccc1Oc1cc(Oc2ccccc2C#N)ncn1	inactive	–
C=CCC1=C(C)[C@@H](OC(=O)[C@@H]2[C@@H](C=C(C)C)C2(C)C)CC1=O	–	20 µM (active)

Read-out: Interleukin-1 alpha (IL1a), IL1A (gene 3552)
Assay: BSK_KF3CT_IL1a: BioMAP Diversity Plus: KF3CT Assay for Interleukin-1 alpha (IL1a) Biomarker Activity (AID 2283070)
Details: primary human keratinocytes with fibroblasts; actives raise or lower the signal
In short: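 Human keratinocyte plus foreskin fibroblast primary co-culture, sampled 24 h after chemical dosing. IL-1a measured by ELISA; responses fitted bidirectionally against DMSO baseline (negative control), so gain or loss of signal both count.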

Structure (SMILES)	outcome	AC50
O=C(Nc1ccccc1)Nc1ccnc(Cl)c1	inactive	–
CCCCC(CC)COC(=O)c1ccccc1C(=O)OCC(CC)CCCC (stereo unspecified)	inactive	–
O=C(O)COc1nc(Cl)c(Cl)cc1Cl	inactive	–
Cc1ccc(-c2c(Cl)nc(C#N)n2S(=O)(=O)N(C)C)cc1	inactive	–
Fc1ccc(Oc2ccnc3cc(Cl)cc(Cl)c23)cc1	inactive	–
CN(C)C(=S)SSC(=S)N(C)C	–	6.44 µM (active)
C=CC1(C)OC(=O)N(c2cc(Cl)cc(Cl)c2)C1=O (stereo unspecified)	inactive	–
COc1nc(NC(C)C)nc(NC(C)C)n1	inactive	–
OC(c1ccc(Cl)cc1)(c1cncnc1)c1ccccc1Cl (stereo unspecified)	inactive	–
CC(C)Oc1cc(-n2nc(C(C)(C)C)oc2=O)c(Cl)cc1Cl	–	13.9 µM (active)
CC1COC(Cn2cncn2)(c2ccc(Oc3ccc(Cl)cc3)cc2Cl)O1 (stereo unspecified)	–	38 µM (active)
CCCC1COC(Cn2cncn2)(c2ccc(Cl)cc2Cl)O1 (stereo unspecified)	inactive	–
Oc1ccccc1-c1ccccc1	inactive	–
COC(=O)c1ccccc1C(=O)OC	inactive	–
N#Cc1cc(Br)c(O)c(Br)c1	inactive	–
CCNc1nc(Cl)nc(NC(C)C)n1	inactive	–
N#CC(CCc1ccc(Cl)cc1)(Cn1cncn1)c1ccccc1 (stereo unspecified)	inactive	–
COP(=S)(OC)Oc1nc(Cl)c(Cl)cc1Cl	inactive	–
CNC(=S)S	inactive	–
CCCCNC(=O)OCC#CI	–	30.1 µM (active) and 20 µM (active)
CS/C(C)=N/OC(=O)N(C)SN(C)C(=O)O/N=C(\C)SC	–	17.8 µM (active)
CCCCNC(=O)n1c(NC(=O)OC)nc2ccccc21	–	20 µM (active)
COc1ccc(C(c2ccc(OC)cc2)C(Cl)(Cl)Cl)cc1	–	7.74 µM (active)
CCNc1nc(Cl)nc(NCC)n1	inactive	–
CCOc1cc(Oc2ccc(C(F)(F)F)cc2Cl)ccc1[N+](=O)[O-]	–	6.07 µM (active)
CO/C=C(/C(=O)OC)c1ccccc1Oc1cc(Oc2ccccc2C#N)ncn1	inactive	–
C=CCC1=C(C)[C@@H](OC(=O)[C@@H]2[C@@H](C=C(C)C)C2(C)C)CC1=O	inactive	–
